Test results taken from PubChem BioAssay AID743402 (Broad Institute, 2014).
The whole screen tested about 1,200 compounds, of which about 140 (12%) were called active.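 How the source made its calls: active means fitted curve falls past -35% activity change at a dose under twice the top valid dose, in every replicate test; inconclusive means replicate tests disagree on the call; inactive means the rest, including activity in the opposite direction.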 The list is a sample of the results.

Assay: CFTR-F508del correctors, dose response, FRT cells, YFP quenching, cherry-pick (AID 743402);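 further: compounds act as correctors raising surface CFTR-F508del before acute activation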
Settings: FRT CFTR-F508del YFP iodide quenching, 24 h, channel opened with forskolin and a potentiator; series mostly up to 26 µM

Activity change, negative = more quenching (active), inactive:
NCC(=O)NNC(=O)OCC1c2ccccc2-c2ccccc21
COc1ccc(OC)c(-c2cc(-c3cccnc3)nc(N)c2C#N)c1
COc1cccc(N=Nc2ccc3cccnc3c2O)c1
O=C1NC(=Nc2ccc(O)cc2)S/C1=C/c1ccco1
COc1cc(/C=C2/SC(=Nc3ccc(O)cc3)NC2=O)cc(OC)c1O
CC(=O)c1ccc(Nc2cc(C)nc3c(C)cc(C)cc23)cc1
COc1ccc(Nc2nc(-c3sc(C)nc3C)cs2)cc1
COc1ccc(-c2ccc3c(c2)[C@H]2[C@H](CCN2S(=O)(=O)c2ccc(OC)cc2)[C@@H](CO)N3C)cc1
Cc1cccc(N2CCN(C(=O)c3c(-c4ccccc4)noc3C)CC2)c1C
C[C@@H]1CN([C@@H](C)CO)C(=O)c2cc(NS(=O)(=O)c3ccc(Cl)cc3)ccc2O[C@@H]1CN(C)Cc1ccc(C(F)(F)F)cc1
Nc1[nH]c(C(=O)c2ccccc2)c(-c2ccccc2C(F)(F)F)c1C(=O)NCCc1c[nH]c2ccccc12
Cc1cc(C)c2nc(Cl)c(CN(Cc3ccco3)C(=O)Nc3ccccc3C)cc2c1
COc1ccc(-c2ccnc(-c3ccc(O)cc3)n2)cc1
O=C(c1ccc(Br)cc1)c1cc([N+](=O)[O-])ccc1N1CCOCC1
COc1ccc([N+](=O)[O-])cc1Nc1c2ccccc2nc2ccccc12
COC(=O)/C=C/c1ccccc1S(=O)(=O)N(Cc1ccccc1)Cc1ccco1
NS(=O)(=O)c1ccc(S(=O)(=O)N(CCc2ccccc2)Cc2ccccn2)cc1
CCN1CCN(c2cc(C)c3cc(NC(=O)c4ccc(OC)c(OC)c4)ccc3n2)CC1
N=C1/C(=C/c2cccn2CCOc2ccccc2)C(=O)N=C2SC=C(c3ccccc3)N12
O=C1C=C(NCCc2cc(Br)c(O)c(Br)c2)C(=O)c2ncccc21
Nc1c(C(=O)c2ccco2)oc2ccccc12
Nc1ccn(C2OC(CO)C(O)C2O)c(=O)n1 (stereo unspecified)
O=C(CCCl)Nc1nc2c(s1)CCc1ccccc1-2
C[C@H]1CN([C@@H](C)CO)S(=O)(=O)c2ccc(C#CC3CCCCC3)cc2O[C@H]1CN(C)Cc1cccnc1
CCOC(=O)c1ccc(N2CCOCC2)c(NC(=O)c2c(-c3ccccc3)noc2C)c1
CCN(CC)c1ccc(/C=N/NC(=O)c2cnccn2)cc1
COc1ccc(NC(=O)c2cc(S(=O)(=O)N3CCOCC3)ccc2C)cc1S(=O)(=O)N1CCOCC1
OC[C@@H]1CN(Cc2ccc(-c3ccccc3)cc2)C[C@H](n2cnc3c(NC4CC4)ncnc32)O1
COc1ccccc1NC(=O)CSc1ccc(-c2ccccn2)nn1
COc1ccccc1N=C1SC(C(=O)Nc2cccc(Cl)c2Cl)C(N)=C1C(N)=O (stereo unspecified)
CC(C)C[C@H]1CN([C@@H](Cc2ccc(O)cc2)CN2CCC[C@H]2CN2C(=O)C(=O)NC[C@@H]2Cc2ccccc2)C(=O)C(=O)N1CC1CCCCC1
CCC(=O)N1CC2(CCN(Cc3ccc(Cl)cc3)CC2)c2c(n(C)c3cc(OC)ccc23)[C@H]1CO
COC(=O)C1=CN(c2ccc(OC)cc2OC)C(N)=C(C#N)C1c1ccccc1F (stereo unspecified)
CCCC(=O)NC(c1ccc(Cl)cc1)c1ccc2cccnc2c1O (stereo unspecified)
Cc1cccc(NC(=S)N/N=C/c2cccc(O)c2)c1C
Cc1cnc(NC(=O)c2ccc3c(c2)OCCO3)s1
Cc1cc(Br)cc(/C=N/NC(=O)c2ccc3c(c2)OCO3)c1O
O=C(Cc1ccc(Br)cc1)NCc1ccccc1
Cc1nc(N)[nH]c(=O)c1CCCNS(=O)(=O)c1ccc([N+](=O)[O-])cc1
CC(C)CN(CCCNC(=O)CN1C(=O)CSc2ccc(S(=O)(=O)N3CCOCC3)cc21)CC(C)C
CCN(CC)C(=O)c1oc2ccc(S(=O)(=O)N3CC(C)CC(C)C3)cc2c1C (stereo unspecified)
O=C(N=Nc1c(O)[nH]c2ccc(Br)cc12)c1ccccc1-n1cccc1
Cn1cccc1/C=C1\SC(=Nc2cccc(O)c2)NC1=O
Cc1ccc(C2NC(=O)c3ccccc3N2)c(C)c1 (stereo unspecified)
Cn1cc(C(=O)N/N=C/c2ccc3c(c2)OCO3)c2ccccc21
COc1cc(OC)c2c(-c3cccc(-c4cccc(N)c4)c3)cc(=O)oc2c1
CC(C)Nc1ccc(Nc2ccnc3cc4ccccc4cc23)cc1
COc1cccc(-c2ccc([C@H]3[C@@H](CO)N(C(=O)c4ccccn4)[C@H]3C#N)cc2)c1
Cc1ccccc1S(=O)(=O)N1C[C@@H]2N[C@H](C1)C2c1ccc(-c2cccc(C#N)c2)cc1 (stereo partly specified)
Cc1cccc(S(=O)(=O)N2C[C@H]3[C@@H](c4ccccc42)[C@H](CO)N3CC2CCCC2)c1
CN1c2ccc(-c3ccc(F)cc3)cc2[C@H]2[C@H](CCN2S(=O)(=O)c2cccc(F)c2)[C@@H]1CO
COc1ccc(-c2ccc3c(c2)[C@H]2[C@H](CCN2S(=O)(=O)c2ccc(OC)cc2)[C@H](CO)N3C)cc1
CCCNC(=O)N1CC2(CN(S(=O)(=O)c3cccc(OC)c3)C2)c2c(n(C)c3cc(OC)ccc23)[C@H]1CO
Cc1ccc(C)c(C2NC(=O)c3ccccc3N2)c1 (stereo unspecified)
COC(=O)CSC1=C(C#N)C(c2ccc(C)o2)CC(=O)N1 (stereo unspecified)
COc1ccccc1CNC(=O)Nc1nc(C(N)Cc2ccc(Cl)cc2)cs1 (stereo unspecified)
CN(C)CCCN(C(=O)c1ccco1)c1nc(-c2ccc(Cl)cc2)cs1
O=C(CCc1ccccc1)NCC(c1ccco1)N1CCc2ccccc21 (stereo unspecified)
CCOC(=O)c1oc2ccc(S(=O)(=O)n3nc(-c4ccccc4)cc3N)cc2c1C
Cc1ccc(C(=O)N/N=C/c2cc(Br)ccc2O)cn1
Cc1ccc(-c2ccc3c(c2)O[C@H](CN(C)Cc2ccccn2)[C@@H](C)CN([C@@H](C)CO)S3(=O)=O)cc1
O=[N+]([O-])c1ccc(N=Nc2c(Cl)cc(O)cc2Cl)cc1
COc1ccc(OC)c2[nH]c(C(=O)N/N=C/c3ccccc3O)cc12
Cc1ccc(-c2ccc3c(c2)O[C@@H](CN(C)Cc2ccccn2)[C@H](C)CN([C@H](C)CO)S3(=O)=O)cc1
Cn1c(C(=O)c2ccccc2[N+](=O)[O-])nc2ccccc21
Cc1cccc(N2CCN(S(=O)(=O)c3cc(-c4cc(C)no4)ccc3C)CC2C)c1 (stereo unspecified)
C[C@@H]1CN([C@H](C)CO)S(=O)(=O)c2ccc(-c3ccccc3)cc2O[C@H]1CN(C)Cc1ccccn1
COc1ccc(-c2ccc3c(c2)[C@H]2[C@H](CCN2S(=O)(=O)c2ccc(OC)cc2)[C@@H](CO)N3)cc1
O=C(C[C@@H]1CC[C@H]2[C@@H](COC[C@H](O)CN2Cc2ccc3c(c2)OCO3)O1)Nc1ccc(-c2ccccc2)cc1 21.4% [at 2.85 µM]
COc1cc2c(-c3ccccc3)c(C)oc2cc1/C=N/NC(N)=S
Cc1ccc(/C=N/NC(=O)c2c(-c3ccccc3)noc2C)c(O)c1
CO/N=C\CC(=O)Nc1ccc(Cl)cc1Cl
CCOc1cc(/C=N/NC(=O)N/N=C/c2ccc(O)c(OCC)c2)ccc1O
COc1ccc(C2c3ccc4ccccc4c3Oc3ncn(CCCO)c(=N)c32)cc1OC (stereo unspecified)
CCOC(=O)c1c(NC(=O)C(=O)N/N=C/c2ccccc2O)sc2c1CCCCC2
O=c1c2ccccc2oc2cc(-c3ccc4[nH]ccc4c3)ccc12
O=C(NCCOc1ccccc1F)c1cc([N+](=O)[O-])ccc1N1CCOCC1
CCOc1ccc(C(=O)COC(=O)Cc2n[nH]c(=O)c3ccccc23)cc1
O=C1c2cccc3c(O)ccc(c23)C(=O)N1c1ccc(Cl)cc1
CCN1C(=O)c2cccc3c(S(=O)(=O)N(C(C)=O)c4ccc(OC(C)=O)cc4)ccc1c23
C/C(=N\Nc1ncnc2sc(C)c(C)c12)c1ccccn1
Cn1cccc1/C=C1\SC(=Nc2ccccc2)NC1=O
CCc1cc(-c2nnn(CCC3COCCO3)c2CC)ccc1-c1cn(Cc2ccc3ccccc3c2)nn1 (stereo unspecified)
COc1cc(NC(=O)c2csc(N)n2)cc(C(=O)Nc2cccc(C(F)(F)F)c2)c1
O=C(C1CCCCC1)N1CC(=O)N2[C@@H](CO)[C@H](c3ccc(C#Cc4cccc(F)c4)cc3)[C@@H]2C1
CC1=Nc2cc(C(=O)NCC3CCCO3)ccc2Sc2ccc(C)cc21 (stereo unspecified)
COc1ccccc1NC(=S)N(Cc1ccco1)Cc1cc2cc(C)cc(C)c2[nH]c1=O
CC(=O)O[C@H]1C(=O)[C@]2(C)[C@H]([C@H](OC(=O)c3ccccc3)[C@]3(O)C[C@H](OC(=O)[C@H](O)[C@@H](NC(=O)c4ccccc4)c4ccccc4)C(C)=C1C3(C)C)[C@]1(OC(C)=O)CO[C@@H]1C[C@@H]2O
COc1cc2c(cc1OC)C(C)N(C(=O)Nc1cc(C)cc(C)c1)CC2 (stereo unspecified)
C=CCN1c2ccccc2[C@]23C[C@@H](C(=O)OC)N(C(=O)c4cccs4)C2=NC(C(=O)OC)=C(C(=O)OC)[C@H]13
C[C@H]1CN([C@@H](C)CO)C(=O)Cc2cc(NC(=O)Nc3ccc(C(F)(F)F)cc3)ccc2O[C@H]1CN(C)S(=O)(=O)c1ccccc1
O=C(N/N=C\c1c(O)ccc2ccccc12)c1cncc(Br)c1
C[C@H]1CN([C@@H](C)CO)S(=O)(=O)c2ccc(C#Cc3ccc(F)cc3)cc2O[C@H]1CN(C)C(=O)NC1CCCC1
COc1ccc(OC)c(Nc2cc(C)nc3ccc(C)cc23)c1
C[C@H]1CN([C@@H](C)CO)S(=O)(=O)c2ccc(-c3ccc(C#N)cc3)cc2O[C@@H]1CN(C)Cc1ccccn1
Oc1ccc2ccccc2c1C=NNc1ccccn1
Cc1cccc(Nc2nc(N)nc(-c3oc4ccccc4c3C)n2)c1
CCOC(=O)c1ccc(Nc2sc(C(=O)c3cccc([N+](=O)[O-])c3)c(N)c2C#N)cc1
CCc1ccc(-c2nc(C(N)=O)c3[nH]c(=O)n(-c4ccccc4OC)c3n2)cc1
Nc1sc(-c2ccccc2)cc1-c1n[nH]c(=S)n1C1CCCCC1
Cc1ccc(C)c(CSc2nc3[nH]ncc3c(=O)[nH]2)c1
